mHTT-CaM PPI inh – inhibitors of human mutant huntingtin-calmodulin interaction; inhibition, % at 15 µM; 190,000 tested, 3.6% active; AlphaScreen His-mHTT/GST-CaM binding, luminescence;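 further: 0% = both proteins with DMSO and 100% = one protein alone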
Pf apPOL inh – Pf-apPOL DNA polymerase inhibition | Recombinant Pf-apPOL, molecular beacon fluorescence, 1.5 h | inhibition, % at 10 µM | 210,000 tested, 0.25% active | AID 1794808
Active calls of the source: *; · = no result shown; ! = a repeat was not active. The sample as a whole holds a higher share of hits than the screen did. No stated cut-off is given here; in the data, active means inhibition above about 50%; inactive means the rest.

SMILES	mHTT-CaM PPI inh	Pf apPOL inh
c1coc(C2=Nc3ccccc3SC(c3ccc4c(c3)OCO4)C2)c1 (stereo unspecified)	51*	-4
Cc1ccc(N2CCN(c3ncnc4c3nc3n4CCCCC3)CC2C)cc1 (stereo unspecified)	45	-2
COc1ccc(C(=O)CSc2ccccn2)cc1OC	3	-4
CC1(C)CC(=O)C2=C(C1)NC1=C(C(=O)c3ccccc31)C2c1ccc(F)cc1 (stereo unspecified)	62*	-6
CC(C)CCNC(=O)c1c[nH]c2ccc(S(=O)(=O)N(C)c3ccc(F)cc3)cc2c1=O	21	-6
Cc1cc(C)n(CCNC(=O)c2cc(-c3ccco3)on2)n1	0	6
NNC(=O)c1ccc2[nH]c3c(c2c1)CCCC3	11	3
CC1=NN(c2ccccc2)C(=O)/C1=C/c1ccc(O)c(Br)c1	52*	6
Nc1cccc(C(=O)Nc2ccccc2)c1	-2	-5
Cc1cc(C)c2nc(C)cc(Nc3ccc(O)cc3)c2c1	4	-5
COc1ccc2c(c1)sc(=NC(=O)c1ccc(S(=O)(=O)N3CCCCC3C)cc1)n2C (stereo unspecified)	-6	2
Cc1cc(=O)[nH]c(N=C(N)N2CCc3ccccc32)n1	-3	-3
COc1ccc(CCNC(=O)c2cc3cc([N+](=O)[O-])ccc3oc2=O)cc1OC	1	-14
CC(Oc1cccc(Cl)c1)C(=O)N1CCn2c(nnc2C(C)C)C1 (stereo unspecified)	-9	2
CCCCCCN1C[C@H](O)[C@@H](n2cc(-c3ccc(F)cc3)nn2)C[C@@H]1c1ccccc1	4	-4
COc1cc(/C=C2\C(=O)ON=C2C)cc(Br)c1OCc1cccc(F)c1	51*	-3
CCOc1ccc(NC(=O)CSc2nnc(-c3ccco3)c(-c3ccco3)n2)cc1	82*	-3
Cc1cc(N2CCOCC2)nc2ccc(NC(=O)CCC(=O)Nc3ccc4c(c3)OCO4)cc12	7	2
CCC(C)NC(=O)N1CCC2(CC1)Nc1cc(F)ccc1-n1cccc12 (stereo unspecified)	37	-3
CC(=O)c1cc(C#N)c(SCC(=O)c2ccc(O)c(O)c2)nc1C	88*	10
COc1ccccc1-c1nnc(Sc2nc3ccc(Cl)cc3s2)n1-c1ccccc1	·	-13
COc1ccc(CNC(=O)c2cc3c(n2C)CCN(Cc2ccc(F)cc2)C3)cc1OC	76*	-5
O=C(/C=C/c1ccccc1)Nc1c2c(nn1-c1ccc(F)cc1)CSC2	76*	-9
CC(C)(C)C1CCc2onc(C(=O)Nc3cc(Cl)ccc3O)c2C1 (stereo unspecified)	61*	-5
CC1=NOC(=O)/C1=C/c1ccc(-c2ccc(Cl)cc2)o1	64*	-6
SMILES	mHTT-CaM PPI inh	Pf apPOL inh
COc1ccc(C2/C=C\CN(C(=O)c3ccc(C)cc3)CC(=O)N2Cc2ccc(F)cc2)cc1 (stereo unspecified)	75*	-3
Cc1oc2cc(OCC(=O)O)ccc2c(=O)c1Oc1ccccc1Br	4	1
O=C(c1ccc2c(c1)OCO2)N1CCC(CCOCc2ccccc2F)CC1	-6	-1
Cc1cc(C)cc(N=C2NC(=O)/C(=C/c3ccco3)S2)c1	79*	2
CC(=O)NS(=O)(=O)c1ccc(NS(=O)(=O)c2ccc([N+](=O)[O-])cc2)cc1	-5	8
COc1cccc(NC(c2ccccn2)c2ccc3cccnc3c2O)c1 (stereo unspecified)	99*	-6
CC(=O)NCc1csc(C2CCN(S(=O)(=O)c3ccc(Cl)cc3)CC2)n1	15	-4
O=C(NCCc1cccs1)C1CCN(c2cc(N3CCCCC3)ncn2)CC1	6	-4
COc1ccccc1NC(=O)N1CCN(C2=CC3=NC(C)CN3C=N2)CC1 (stereo unspecified)	4	0
Cc1ccccc1CNC(=O)c1cc(N2CCCC(C)C2)nc2ccccc12 (stereo unspecified)	-42	2
COc1cc2c(cc1/C=C1\NC(=O)N(Cc3ccc(F)cc3)C1=O)OCO2	-4	-9
Cc1ccc(-c2noc(-c3c(O)c4ccccc4n(C)c3=O)n2)cc1	-1	-2
O=C(CSc1ncnc2sc3c(c12)CCCC3)c1ccc(F)cc1	-3	-9
Cn1ncc(N2CCCC(C(=O)NCc3cccs3)C2)cc1=O (stereo unspecified)	0	-7
Cc1ccnc(N2CCC(C(=O)NCC3CCN(Cc4cccc(Cl)c4)CC3)CC2)n1	7	4
COc1cc(OC)c2ccc(=O)oc2c1C(CCN1CCCC1)c1ccc2c(c1)OCO2 (stereo unspecified)	17	-9
O=C(NCCc1ccccn1)c1cccc(N2CCNC(c3ccccc3)C2)n1 (stereo unspecified)	16	-17
Cc1ccc(-n2cccc2CC(=O)NCc2ccncc2)cc1	13	-3
O=C(CCC1CCCN(C(=O)Nc2ccc(Cl)cc2)C1)NCc1ccc2c(c1)OCO2 (stereo unspecified)	-2	-3
O=C1NC(=Nc2ccc(F)cc2)S/C1=C/c1ccco1	68*	1
COc1ccccc1-n1nc(C(=O)Nc2ccc(C(C)C)cc2)c2ccccc2c1=O	4	-4
Cc1cc2c(cc(C(=O)N3CCN(C)CC3)n2Cc2cccc(F)c2)s1	56*	-2
Cc1ccc(NC(=O)Cn2cnc(C)c(C)c2=O)cc1F	-4	-5
COc1ccc(OC)c(CNc2cc([N+](=O)[O-])ccc2OC)c1	-3	22
O=C(O)C1Nc2c(Cl)cc(Cl)c(Cl)c2C2C=CCC12 (stereo unspecified)	96*	·
SMILES	mHTT-CaM PPI inh	Pf apPOL inh
O=C(COc1ccc(Cl)cc1Cl)Nc1nnc(Cc2ccc3c(c2)OCO3)o1	92*	-207
Clc1cccc(C2Oc3ccccc3C3CC(c4ccccc4)=NN32)c1 (stereo unspecified)	-7	·
COc1ccc(CCN2COc3ccc4c5c(oc4c3C2)C(=O)c2ccccc2C5=O)cc1OC	44	-3
Cc1ccc(/C=c2\sc3n(c2=O)C(N)=C(C#N)C(c2ccc(C)o2)C=3C#N)o1 (stereo unspecified)	59*	7
CCOc1cc(/C=C2/C=C(c3ccc(C)cc3)OC2=O)ccc1O	55*	8
COc1ccc(C(=O)N2CCC(N3CCCCCC3)CC2)cc1	-2	-4
Cc1ccc(NC(=O)Cc2nc(-c3ccccn3)n[nH]2)c(C)c1	86*	-5
Cc1ccc(Nc2nc(-c3ccc4c(c3)OCO4)cs2)nc1	8	-2
COc1cc(C(Nc2cc(C)ccn2)c2ccc3cccnc3c2O)ccc1O (stereo unspecified)	100*	2
COc1ccc(F)cc1S(=O)(=O)N1CCC(C(=O)Nc2cc(C)on2)CC1	-11	-1
CC1(c2ccc(Br)cc2)NC(=O)CS1 (stereo unspecified)	85*	-6
Cc1ccc(NC(=O)c2cc3c(CO)cnc(C)c3oc2=Nc2cccc(C)c2)cc1	1	-1
COc1ccc(-c2csc(Nc3ccccc3OC)n2)cc1F	43	11
Cc1oc(C2CCN(C(=O)c3ccc(C(C)(C)C)cc3)CC2)nc1C(=O)N1CCCCC1	31	-7
Cc1c(C(=O)Nc2sc3c(c2C(=O)NC2CCS(=O)(=O)C2)CCCC3)oc2ccccc12 (stereo unspecified)	5	-2
CSc1ncnc2c1sc1nc(N3CCOCC3)c3c(c12)CC(C)(C)OC3	0	-4
N#Cc1ccc(NC(=O)c2cc3n(n2)C(C(F)(F)F)CC(c2ccc4c(c2)OCO4)N3)cc1 (stereo unspecified)	10	-6
